Reference: the supplement of paper PMC8728848
The full list was thinned out, with the strongest signals kept by preference.

Assays:
Experiment in all cases: glycan array binding signal (z-score within array); higher = stronger binding
Settings in all cases: glycan notation: IUPAC condensed, linker removed
[1] = target: Fuc(a1-2)Gal(b1-3)GlcNAc(b1-3)[Gal(b1-4)[Fuc(a1-3)]GlcNAc(b1-6)]Gal(b1-4)Glc
Outline: (§1)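 Arrays were curated from the Consortium for Functional Glycomics database, 3228 in total, and kept only where the protein sequence was available. Binding is expressed as a within-array Z-score. This score was averaged across arrays of the same protein sequence at different concentrations or buffers and across linkers, and negative values can be read as non-binding.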

[2] = target: Fuc(a1-2)Gal(b1-3)[Fuc(a1-4)]GlcNAc(b1-2)Man(a1-3)[Fuc(a1-2)Gal(b1-3)[Fuc(a1-4)]GlcNAc(b1-2)Man(a1-6)]Man(b1-4)GlcNAc(b1-4)GlcNAc
Outline: as §1

[3] = target: Fuc(a1-2)Gal(b1-4)[Fuc(a1-3)]GlcNAc
Outline: as §1

Fuc(a1-2)GlcNAc = target: Fuc(a1-2)GlcNAc
Outline: as §1

[4] = target: Fuc(a1-2)[Gal(a1-3)]Gal(b1-3)GalNAc
Outline: as §1

[5] = target: Fuc(a1-2)[GalNAc(a1-3)]Gal(b1-4)GlcNAc(b1-2)Man(a1-3)[Fuc(a1-2)[GalNAc(a1-3)]Gal(b1-4)GlcNAc(b1-2)Man(a1-6)]Man(b1-4)GlcNAc(b1-4)GlcNAc
Outline: as §1

[6] = target: Fuc(a1-2)[GalNAc(a1-3)]Gal(b1-4)GlcNAc(b1-3)Gal(b1-4)GlcNAc
Outline: as §1

[7] = target: Fuc(a1-2)[GalNAc(a1-3)]Gal(b1-4)GlcNAc(b1-3)Gal(b1-4)GlcNAc(b1-3)Gal(b1-4)GlcNAc
Outline: as §1

[8] = target: Fuc(a1-2)[GalNAc(a1-3)]Gal(b1-4)[Fuc(a1-3)]GlcNAc(b1-3)GalNAc
Outline: as §1

[9] = target: Fuc(a1-2)[GalNAc(a1-4)]Gal(b1-4)GlcNAc
Outline: as §1

[10] = target: Fuc(a1-3)[Gal(b1-4)]Glc6S
Outline: as §1

[11] = target: Fuc(a1-3)[Gal(b1-4)]GlcNAc(b1-2)Man(a1-3)[Fuc(a1-3)[Gal(b1-4)]GlcNAc(b1-2)Man(a1-6)]Man(b1-4)GlcNAc(b1-4)GlcNAc
Outline: as §1

[12] = target: Fuc(a1-3)[Gal(b1-4)]GlcNAc(b1-3)Gal(b1-4)[Fuc(a1-3)]GlcNAc
Outline: as §1

[13] = target: Fuc(a1-3)[Gal(b1-4)]GlcNAc(b1-4)Gal(b1-4)[Fuc(a1-3)]GlcNAc(b1-4)Gal(b1-4)[Fuc(a1-3)]GlcNAc
Outline: as §1

[14] = target: Fuc(a1-3)[Neu5Ac(a2-3)]Gal(b1-4)GlcNAc(b1-3)GalNAc
Outline: as §1

Gal(a1-3)Gal(b1-3)GlcNAc = target: Gal(a1-3)Gal(b1-3)GlcNAc
Outline: as §1

[15] = target: Gal(a1-3)Gal(b1-4)GlcNAc(b1-6)GalNAc
Outline: as §1

Gal(a1-4)Gal(b1-4)GlcNAc = target: Gal(a1-4)Gal(b1-4)GlcNAc
Outline: as §1

Gal(b1-2)Gal = target: Gal(b1-2)Gal
Outline: as §1

Gal(b1-3)GalNAc(b1-3)Gal = target: Gal(b1-3)GalNAc(b1-3)Gal
Outline: as §1

[16] = target: Gal(b1-3)GalNAc(b1-4)[Neu5Ac(a2-3)]Gal(b1-4)Glc
Outline: as §1

Gal(b1-3)GlcNAc(b1-2)Man = target: Gal(b1-3)GlcNAc(b1-2)Man
Outline: as §1

[17] = target: Gal(b1-3)GlcNAc(b1-3)Gal(b1-4)GlcNAc(b1-3)Gal(b1-4)GlcNAc(b1-2)[Gal(b1-3)GlcNAc(b1-3)Gal(b1-4)GlcNAc(b1-3)Gal(b1-4)GlcNAc(b1-6)]Man(a1-6)[Gal(b1-3)GlcNAc(b1-3)Gal(b1-4)GlcNAc(b1-3)Gal(b1-4)GlcNAc(b1-2)Man(a1-3)]Man(b1-4)GlcNAc(b1-4)[Fuc(a1-6)]GlcNAc
Outline: as §1

[18] = target: Gal(b1-3)GlcNAc(b1-3)Gal(b1-4)GlcNAc(b1-6)[Gal(b1-3)GlcNAc(b1-3)]Gal(b1-4)Glc
Outline: as §1

[19] = target: Gal(b1-3)GlcNAc(b1-6)[Gal(b1-3)]GalNAc
Outline: as §1

[20] = target: Gal(b1-3)[Fuc(a1-4)]GlcNAc(b1-2)Man(a1-3)[Gal(b1-3)[Fuc(a1-4)]GlcNAc(b1-2)Man(a1-6)]Man(b1-4)GlcNAc(b1-4)GlcNAc
Outline: as §1

[21] = target: Gal(b1-4)GlcNAc(b1-2)Man(a1-3)[GlcNAc(b1-4)][Gal(b1-4)GlcNAc(b1-2)Man(a1-6)]Man(b1-4)GlcNAc(b1-4)GlcNAc
Outline: as §1

[22] = target: Gal(b1-4)GlcNAc(b1-3)Gal(b1-4)GlcNAc(b1-3)Gal(b1-4)GlcNAc(b1-2)[Gal(b1-4)GlcNAc(b1-3)Gal(b1-4)GlcNAc(b1-3)Gal(b1-4)GlcNAc(b1-6)]Man(a1-6)[Gal(b1-4)GlcNAc(b1-3)Gal(b1-4)GlcNAc(b1-3)Gal(b1-4)GlcNAc(b1-2)Man(a1-3)]Man(b1-4)GlcNAc(b1-4)[Fuc(a1-6)]GlcNAc
Outline: as §1

[23] = target: Gal(b1-4)GlcNAc(b1-3)Gal(b1-4)GlcNAc(b1-3)Gal(b1-4)GlcNAc(b1-3)Gal(b1-4)GlcNAc(b1-3)Gal(b1-4)GlcNAc(b1-2)Man(a1-3)[Gal(b1-4)GlcNAc(b1-3)Gal(b1-4)GlcNAc(b1-3)Gal(b1-4)GlcNAc(b1-3)Gal(b1-4)GlcNAc(b1-3)Gal(b1-4)GlcNAc(b1-2)Man(a1-6)]Man(b1-4)GlcNAc(b1-4)[Fuc(a1-6)]GlcNAc
Outline: as §1

[24] = target: Gal(b1-4)GlcNAc(b1-3)Gal(b1-4)GlcNAc(b1-6)[Gal(b1-3)]GalNAc
Outline: as §1

[25] = target: Fuc(a1-2)Gal(b1-4)GlcNAc(b1-2)Man(a1-3)[Fuc(a1-2)Gal(b1-4)GlcNAc(b1-2)Man(a1-6)]Man(b1-4)GlcNAc(b1-4)GlcNAc
Outline: as §1

Gal(a1-2)Gal = target: Gal(a1-2)Gal
Outline: as §1

[26] = target: Gal(a1-3)[Gal(a1-4)]Gal(b1-4)GlcNAc
Outline: as §1

[27] = target: Gal(b1-4)GlcNAc(b1-6)Gal(b1-4)GlcNAc(b1-6)GalNAc
Outline: as §1

[28] = target: Gal(b1-4)GlcNAc(b1-6)GalNAc
Outline: as §1

Gal3S6S(b1-4)GlcNAc6S = target: Gal3S6S(b1-4)GlcNAc6S
Outline: as §1

GalNAc(b1-3)Gal = target: GalNAc(b1-3)Gal
Outline: as §1

[29] = target: GalNAc(b1-3)Gal(a1-4)Gal(b1-4)GlcNAc
Outline: as §1

[30] = target: GalNAc(b1-3)Gal(a1-4)Gal(b1-4)GlcNAc(b1-3)Gal(b1-4)Glc
Outline: as §1

[31] = target: GlcNAc(a1-4)Gal(b1-4)GlcNAc(b1-3)Gal(b1-4)Glc
Outline: as §1

GlcNAc(b1-6)GalNAc = target: GlcNAc(b1-6)GalNAc
Outline: as §1

Kdn(a2-3)Gal(b1-3)GlcNAc = target: Kdn(a2-3)Gal(b1-3)GlcNAc
Outline: as §1

Kdn(a2-3)Gal(b1-4)GlcNAc = target: Kdn(a2-3)Gal(b1-4)GlcNAc
Outline: as §1

Man(a1-3)[Man(a1-6)]Man = target: Man(a1-3)[Man(a1-6)]Man
Outline: as §1

[32] = target: Man(a1-3)[Man(a1-6)]Man(a1-6)[Man(a1-2)Man(a1-3)]Man(b1-4)GlcNAc(b1-4)GlcNAc
Outline: as §1

[33] = target: Neu5Ac(a2-3)Gal(b1-3)GalNAc
Outline: as §1

[34] = target: Neu5Ac(a2-3)Gal(b1-3)GalNAc(b1-3)Gal(b1-4)GlcNAc
Outline: as §1

[35] = target: Neu5Ac(a2-3)Gal(b1-3)[Neu5Ac(a2-3)Gal(b1-4)]GlcNAc
Outline: as §1

Neu5Ac(a2-3)GalNAc = target: Neu5Ac(a2-3)GalNAc
Outline: as §1

[36] = target: Neu5Ac(a2-6)GlcNAc(b1-4)GlcNAc
Outline: as §1

[37] = target: Neu5Ac(b2-6)Gal(b1-4)GlcNAc
Outline: as §1

Neu5Ac(b2-6)GalNAc = target: Neu5Ac(b2-6)GalNAc
Outline: as §1

[38] = target: Neu5Gc(a2-3)Gal(b1-4)[Fuc(a1-3)]GlcNAc
Outline: as §1

Neu5Gc(a2-6)GalNAc = target: Neu5Gc(a2-6)GalNAc
Outline: as §1

B1: HPA (Helix pomatia), Q2F1K8 (protein)
chain: MQAFYSGLLLLCVVAFAAAQRVQSGKIDCGNDAGWAKVPSDDPGRDNTRELAKNITFASPYCRPPVVLLSITQLDVEQSQNLRVIARLYSVSPTGFKASCYTWHNTKVYSMSISWISIENY
glycan array binding signal (z-score) [1]: -0.454
glycan array binding signal (z-score) [2]: 4.62
glycan array binding signal (z-score) [3]: -0.109
glycan array binding signal (z-score) (Fuc(a1-2)GlcNAc): -0.295
glycan array binding signal (z-score) [4]: -0.303
glycan array binding signal (z-score) [5]: 3.07
glycan array binding signal (z-score) [6]: 2.66
glycan array binding signal (z-score) [7]: 3.15
glycan array binding signal (z-score) [8]: 0.306
glycan array binding signal (z-score) [9]: 2.81
glycan array binding signal (z-score) [10]: 0.244
glycan array binding signal (z-score) [11]: -0.126
glycan array binding signal (z-score) [12]: -0.242
glycan array binding signal (z-score) [13]: -0.09
glycan array binding signal (z-score) [14]: 4.26
glycan array binding signal (z-score) (Gal(a1-3)Gal(b1-3)GlcNAc): -0.213
glycan array binding signal (z-score) [15]: -0.173
glycan array binding signal (z-score) (Gal(a1-4)Gal(b1-4)GlcNAc): -0.114
glycan array binding signal (z-score) (Gal(b1-2)Gal): -0.074
glycan array binding signal (z-score) (Gal(b1-3)GalNAc(b1-3)Gal): -0.375
glycan array binding signal (z-score) [16]: -0.291
glycan array binding signal (z-score) (Gal(b1-3)GlcNAc(b1-2)Man): -0.119
glycan array binding signal (z-score) [17]: 0.092
glycan array binding signal (z-score) [18]: -0.34
glycan array binding signal (z-score) [19]: -0.205
glycan array binding signal (z-score) [20]: 2.87
glycan array binding signal (z-score) [21]: -0.311
glycan array binding signal (z-score) [22]: 0.257
glycan array binding signal (z-score) [23]: 0.027
glycan array binding signal (z-score) [24]: 0.365

B2: HHL-1 (Homo sapiens), P07306 (protein)
chain: TKEYQDLQHLDNEESDHHQLRKGPPPPQPLLQRLCSGPRLLLLSLGLSLLLLVVVCVIGSQNSQLQEELRGLRETFSNFTASTEAQVKGLSTQGGNVGRKMKSLESQLEKQQKDLSEDHSSLLLHVKQFVSDLRSLSCQMAALQGNGSERTCCPVNWVEHERSCYWFSRSGKAWADADNYCRLEDAHLVVVTSWEEQKFVQHHIGPVNTWMGLHDQNGPWKWVDGTDYETGFKNWRPEQPDDWYGHGLGGGEDCAHFTDDGRWNDDVCQRPYRWVCETELDKASQEPPLL
glycan array binding signal (z-score) [1]: 0.628
glycan array binding signal (z-score) [25]: -0.533
glycan array binding signal (z-score) [7]: -0.3
glycan array binding signal (z-score) [9]: 7.69
glycan array binding signal (z-score) (Gal(a1-2)Gal): 0.419
glycan array binding signal (z-score) [26]: 0.667
glycan array binding signal (z-score) (Gal(a1-4)Gal(b1-4)GlcNAc): -0.54
glycan array binding signal (z-score) [27]: 0.262
glycan array binding signal (z-score) [28]: 4.51
glycan array binding signal (z-score) (Gal3S6S(b1-4)GlcNAc6S): 0.503
glycan array binding signal (z-score) (GalNAc(b1-3)Gal): 4.09
glycan array binding signal (z-score) [29]: 5.53
glycan array binding signal (z-score) [30]: 5.52
glycan array binding signal (z-score) [31]: -0.538
glycan array binding signal (z-score) (GlcNAc(b1-6)GalNAc): 7.59
glycan array binding signal (z-score) (Kdn(a2-3)Gal(b1-3)GlcNAc): -0.538
glycan array binding signal (z-score) (Kdn(a2-3)Gal(b1-4)GlcNAc): 0.051
glycan array binding signal (z-score) (Man(a1-3)[Man(a1-6)]Man): -0.472
glycan array binding signal (z-score) [32]: -0.485
glycan array binding signal (z-score) [33]: 0.366
glycan array binding signal (z-score) [34]: -0.541
glycan array binding signal (z-score) [35]: -0.548
glycan array binding signal (z-score) (Neu5Ac(a2-3)GalNAc): -0.482
glycan array binding signal (z-score) [36]: 0.387
glycan array binding signal (z-score) [37]: -0.409
glycan array binding signal (z-score) (Neu5Ac(b2-6)GalNAc): -0.515
glycan array binding signal (z-score) [38]: 0.159
glycan array binding signal (z-score) (Neu5Gc(a2-6)GalNAc): -0.536
